Compound activity: PubChem BioAssay, National Center for Advancing Translational Sciences (NCATS)
DT40 TDP1 CPT: DT40-hTDP1 cell growth loss with CPT; Potency, µM (doses to about 46.2 µM), for the others: at the highest dose activity change, negative = growth inhibition, hits mostly inhibitors; actives 12% (n = 420,000); chicken DT40 Tdp1-/-;hTDP1 cells + 20 nM CPT, ATP luminescence, 48 h; AID 686979; note: potency is the fitted concentration of half-maximal effect; nearly all actives have a fitted effect of over 55% in size
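Cell growth measured by CellTiter-Glo luminescence after a minimum 48 h, 37 C compound exposure with 20 nM CPT in Tdp1-knockout DT40 cells stably expressing hTDP1, seeded 400/well; qHTS titration format.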
HT1080 IDH1KD tx: toxicity to HT-1080 IDH1 knockdown cells (counter line); Potency, µM (highest dose often 46.1 µM), without a hit: at the top dose activity, negative = toxicity, hits mostly cytotoxic; HT-1080 IDH1 knockdown viability, ATP luminescence, 48 h; actives 2% (n = 360,000); AID 686971;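 note: potency is the fitted concentration of half-maximal effect; 0% = DMSO wells and -100% = cell-free medium wells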
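HT-1080-IDH1KD cells (IDH1 knocked down), 750/well in RPMI with 5% FBS, treated with compound 48 h at 37 degrees C. Viability by CellTiter-Glo luminescence, normalised to DMSO and no-cell wells; concentration-response curves classed.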
IL-1B inflam inh: inflammasome signaling inhibition, IL-1 beta readout; activity change, % at 57.5 µM; THP-1 LPS/ATP IL-1B secretion, AlphaLISA, 16 h; stronger effect = lower value; actives 4.7% (n = 360,000); in the data active = activity change below about -50%; inconclusive = mostly about -30% to -49%
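Secreted IL-1B measured by AlphaLISA bead assay after 16 h compound exposure of THP-1 cells; compounds (final up to 57.5 uM) added 1 h before LPS (250 ng/mL) and ATP (1.25 mM) stimulation; lower signal means less secretion.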
HT1080-NT tox: kills 2HG-producing HT-1080-NT fibrosarcoma cells; HT-1080-NT fibrosarcoma viability, CellTiter-Glo ATP luminescence, 48 h; Potency, µM (series often up to 46.1 µM), for inactives: at the top dose activity, negative = less viability, actives largely listed as cytotoxic; actives 1.6% (n = 360,000);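 note: NT is the 2HG producing partner of a matched IDH1 knockdown line; potency is the fitted concentration of half-maximal effect; 0% = DMSO-treated cells and -100% = media-only wells without cells; nearly all actives have a fitted effect of over 55% in size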
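Toxicity toward the 2HG-producing NT line was scored as %Activity, normalised to DMSO and no-cell wells, from CellTiter-Glo luminescence after 48 hours' treatment.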
TDP1 cell noCPT: qHTS for Inhibitors of human tyrosyl-DNA phosphodiesterase 1 (TDP1): qHTS in cells in absence of CPT. DT40 Tdp1-/- hTDP1 cells, no CPT, ATP luminescence, 48 h. actives 15% (n = 420,000). AID 686978, 2013. Potency, µM (titrated, usually from 46.2 µM), without a hit: top-dose activity change, negative = growth inhibition, most hits filed as inhibitors; note: potency is the fitted concentration of half-maximal effect; nearly all actives have a fitted effect of over 55% in size
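Luminescent ATP content (CellTiter-Glo) served as the growth readout. Knockout chicken DT40 cells expressing human TDP1 were exposed to compounds without camptothecin for a minimum 48 hr at 37 °C.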
Active calls of the source: *; ? = inconclusive; . = not tested or not shown; [ ] = another dose, or the depositor's remark. A selection: hits, their analogues and other compounds. The true share with any hit is near 19%. Unless noted, calls come from the whole dose curve; as a rule, active = well fitted curve in the direction sought with a large enough effect; inconclusive = small, poorly fitted or top-dose-only effect, or another doubt; inactive = no such curve, though single readings can be large; an effect the other way counts as inactive or inconclusive. Unless noted, % is set by controls: 0 for no effect and ±100 for the full control effect.

SMILES | DT40 TDP1 CPT | HT1080 IDH1KD tx | IL-1B inflam inh | HT1080-NT tox | TDP1 cell noCPT
O=C(Cc1cccs1)N1CCN(S(=O)(=O)c2ccc(Cl)c(C(F)(F)F)c2)CC1 | -29% | -6% | 13 | -8% | -41%
O=S(=O)(c1ccc(NC(=S)N/N=C/c2c3ccccc3cc3ccccc23)cc1)N1CCOCC1 | 2.6µM* | ? | -11 | ? | 3.7µM*
Cc1cccn2c(=O)c(C(=O)NCCc3ccccc3)c(O)nc12 | 16µM* | . | . | . | ?
CCOc1ccc(N2CC(O)(c3ccc(F)cc3)[N+]3=C2CCCC3)cc1 (stereo unspecified) | -14% | -3% | -8 | -17% | 23µM*
Cc1csc(-c2cnn(-c3ccccc3)c2NC(=O)c2ccc(C(F)(F)F)cc2)n1 | ? | -19% | -20 | -2% | 23µM*
O=C(CSc1c2c(nc3ccc(Cl)cc13)CCCC2)N1CCN(C(=O)c2ccco2)CC1 | 15µM* | ? | -79* | -28% | 21µM*
O=C1NC(=S)S/C1=C\c1ccc2ccccc2c1 | ? | -2% | -3 | 0% | 21µM*
COc1cc(-c2cc(NC=O)c3ncc(-c4cccc(C(F)(F)F)c4)n3c2)cc(OC)c1OC | 8.2µM* | -10% | -28 | -14% | 10µM*
CC(=O)/C(=C(/O)c1ccccc1)c1nc2ccccc2[nH]1 | 0% | 7% | -3 | 8% | -10%
COc1ccc(C2=Nc3ccccc3N(C(=O)c3cccnc3)C2C(=O)NC2CCCC2)cc1 (stereo unspecified) | -5% | -9% | -16 | 4% | 4%
CCOC(=O)C1(C)CCN1C(=O)c1ccc(C)cc1 (stereo unspecified) | -1% | ? | 24 | 12% | -7%
CCOC(=O)N1CCC(=NNC(=O)c2ccccc2F)CC1 | -3% | -1% | 10 | -5% | 7%
CCCN1Cc2cccc(C(=O)NC(CC(=O)OCC)c3ccc(C)cc3)c2C1=O (stereo unspecified) | 2% | 14% | 14 | 14% | -28%
CCCn1c(=O)c2sccc2n2c(CCCC(=O)Nc3ccc(Oc4ccc(Cl)cc4)cc3)nnc12 | 16µM* | . | . | . | 16µM*
Cc1ccc(NC(=O)c2ccco2)cc1NC(=O)CSc1nnc(-c2cccs2)n1C | -25% | 0% | ? | 0% | -21%
CCCCNC(=O)CCCCCNS(=O)(=O)c1ccc(OC)cc1 | -14% | 12% | -20 | 3% | -5%
Cc1sc2ncnc(N3CCN(C(=O)c4ccco4)CC3)c2c1C | -19% | -27% | -23 | -26% | 21µM*
O=C(NCc1nc(-c2ccc(C(F)(F)F)cc2)no1)Nc1ccc(OC(F)(F)F)cc1 | ? | ? | -90* | 26µM* | 8.2µM*
CCCNC(=O)C[C@@H]1C[C@H]2c3cc(NC(=O)c4ccc5c(c4)OCO5)ccc3O[C@H]2[C@@H](CO)O1 | 23µM* | 7% | 23 | 8% | 15µM*
COc1ccc(Nc2nc3ccccc3c3nnc(C)n23)cc1Cl | 10µM* | . | . | . | 6.5µM*
CCCCn1c(=N)n(CCOc2ccccc2OC)c2ccccc21 | 2.9µM* | . | . | . | 4.1µM*
N#Cc1ccc(/C=C/C(=O)c2cccnc2)cc1 | 10µM* | ? | ? | ? | 15µM*
CCN(CC)CCn1c2c(c(SCC(=O)Nc3ccc(F)c(F)c3)nc1=O)CCC2 | -6% | -1% | -66* | -4% | 7%
CCOC(=O)c1cc(-c2cccc([N+](=O)[O-])c2)on1 | -6% | 0% | -11 | -2% | -27%
O=C(NCc1cccnc1)c1cc(C2CCCN(S(=O)(=O)c3ccccc3)C2)on1 (stereo unspecified) | -20% | 13% | 33 | 12% | -24%
SMILES | DT40 TDP1 CPT | HT1080 IDH1KD tx | IL-1B inflam inh | HT1080-NT tox | TDP1 cell noCPT
Cc1ccc(NC(=O)c2cn(CCC#N)nc2-c2cccs2)c([N+](=O)[O-])c1 | ? | -11% | 0 | -3% | 12µM*
CSc1ncccc1C(=O)Nc1nc(C(C)(C)C)cs1 | -17% | -8% | -18 | -17% | ?
O=C(CCC(=O)NNc1nc2ccccc2c2nc(-c3ccccc3)nn12)NCCCN1CCOCC1 | -6% | 0% | -14 | -4% | -19%
Cc1cc(NC(=O)CSc2nc3sc(C)c(C)c3c(=O)n2C2CCCC2)no1 | 9.2µM* | 8% | -4 | 25% | -29%
COc1ccccc1C(=O)Nc1ccc(S(=O)(=O)Nc2nc(C)cc(C)n2)cc1 | 2% | . | . | . | 5%
Cc1ccc(-n2c(=O)c3c(C)c(C(=O)N(C)C)sc3n(CC(=O)C(C)(C)C)c2=O)cc1C | -24% | . | . | . | -15%
O=C(CSc1ncnc2ccccc12)Nc1cccc(S(=O)(=O)N2CCOCC2)c1 | -19% | -10% | ? | -4% | 16µM*
CC(C)c1ccc(NC(=O)C2CCN(S(=O)(=O)c3ccc4c(c3)NC(=O)CO4)CC2)cc1 | ? | -16% | -6 | -18% | 23µM*
Cc1ccc(Cn2c(CN3CCN(c4cccc(Cl)c4)CC3)nc3c2c(=O)n(C)c(=O)n3C)cc1 | 18µM* | . | . | . | ?
CC1=NN(c2ccccc2)C(=O)C1/C=C1\NC(=S)NC1=O (stereo unspecified) | 1% | 15% | 18 | 5% | 0%
CCc1ccc(C2c3[nH]c4ccccc4c3CCN2C(=O)c2ccc(=O)n(C)n2)cc1 (stereo unspecified) | ? | ? | 30 | -29% | ?
Cc1noc2ncnc(N3CCCC(C(=O)Nc4cc(F)ccc4F)C3)c12 (stereo unspecified) | 13µM* | . | . | . | 12µM*
O=C(CSc1ccc2nnc(-c3cccnc3)n2n1)Nc1ccccc1C(F)(F)F | -30% | 4% | 17 | 16% | -7%
Cc1cc(SCC#N)n2nc(C)c(-c3ccccc3)c2n1 | -29% | -26% | -60* | -29% | -25%
